Structures are written as SMILES. Some of the results follow. Values without a mark were called inactive.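 How the source made its calls: active means compounds that raise the fluorescence signal in this interference counterscreen, with EC50 at or below 10 µM; inactive means the rest.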

As usually defined, the EC50 is the concentration that produces a half-maximal response.

This assay can be described thus: optical artefact potency, substrate without enzyme – biochemical, fluorescence intensity, triplicate, artefact control for kallikrein-7 zymogen activator project, dose response (AID 720493).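 Further: intact quenched peptide substrate alone read at 355 nm excitation and 520 nm emission; signal is fluorescence gain from T0 to T4 after four hours at room temperature.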 The conditions noted are these: EDANS-DABCYL peptide fluorescence interference, no enzyme.
`O=C(Oc1c(-c2ccco2)oc2ccccc2c1=O)c1cccnc1`: the EC50 was 21.2 µM.
For `COc1c(N2CCN(C(=S)Nc3ccccc3F)C(C)C2)c(F)cc2c(=O)c(C(=O)O)cn(C3CC3)c12` (stereo not drawn), the EC50 is more than 69.5 µM.
As to `O=c1c(-c2ccccc2)coc2c(CN3CCOCC3)c(O)ccc12`, the EC50 was more than 69.5 µM.
Consider `COc1cccc2sc3cc(NCC[C@@H]4CCCN4C)ccc3c(=O)c12`, for which the EC50 was more than 69.5 µM.
`CN(C(=O)c1cc2c(=O)n3ccccc3nc2s1)C1CCCCC1`: the EC50 was more than 69.5 µM.
With `O=C(OC1CCOC1=O)c1ccc(-c2nc3ccccc3s2)s1` (stereo not drawn), the EC50 is more than 69.5 µM.
As to `COC(=O)C1=NN(c2ccccc2)C2C(=O)N(c3ccccc3OC)C(=O)C12` (stereo not drawn), the EC50 is more than 69.5 µM.
Take `Cc1cccc(C)c1NC(=O)C(c1ccccc1)N1CC(=O)Nc2ccccc21` (stereo not drawn): the EC50 was more than 69.5 µM.

For the origin of these results see PubChem BioAssay AID720493 (The Scripps Research Institute Molecular Screening Center, 2013).
